Data reported in PubChem BioAssay (EPA / NIEHS).
Active and inactive are the calls of the source. How the source made its calls: active means hit-call score of the fitted dose curve at least 0.9, where 1 is the maximum; inactive means score below 0.9.

read-out: Cyclin D2 (CCND2), CCND2 (gene 894); assay: LTEA_HepaRG_CCND2: Life Technologies and Expression Analysis (LTEA) Assay for Cyclin D2 (CCND2) using HepaRG (AID 2283449); conditions: mRNA level, 48 h; actives raise or lower the signal;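 further: CCND2 transcript measured by TaqMan qRT-PCR and normalised to three housekeeping genes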
Protocol: LTEA_HepaRG is a cell based, multiplexed-readout assay that uses HepaRG, a human liver cell line, with measurements taken at 48 hours after chemical dosing on a 96-well plate.LTEA_HepaRG_CCND2 is one of 102 assay component(s) measured in the LTEA HepaRG cell culture assay. It is a marker of Cell proliferation, survival, death.Data from the assay component LTEA_HepaRG_CCND2 was analyzed into 1 endpoint. This assay endpoint, LTEA_HepaRG_CCND2, was analyzed with bidirectional fitting relative to DMSO as the negative control and baseline of activity. Using a type of inducible reporter, measures of mRNA induction for gain or loss-of-signal activity can be used to understand regulation of transcription factor activity. To generalize the intended target to other relatable targets, this assay endpoint is annotated to the cell cycle intended target family, where the subfamily is Cell proliferation, survival, death.
A total of 1060 chemcials from the ToxCast library were tested in eight-point concentration-response experiments. Cell culture and cytotoxicity assays were conducted at Thermo Fisher Scientific's Custom Services facility (Madison, WI). A single lot of human HepaRG cells (Thermo Fisher Scientific, Frederick, MD) was used for the cell culture experiments. 96-well format collagen type I coated plates of human HepaRG cells were prepared using established methods. Briefly, cryopreserved HepaRG cells were thawed, plated at a density of approximately 100,000 cells/well in HepaRG Thaw, Plate, and General Purpose media (HPRG770, Thermo Fisher Scientific), and incubated for 48 hours. 0.5% DMSO was selected as vehicle control to balance the requisite need of DMSO in HepaRG cultures to maintain differentiation (for example, baseline metabolism, proportions of hepatocytes vs. cholangiocytes), while enabling further hepatic receptor pathway activation (for example, PXR and CAR) in response to chemical exposure. 48 hours after plating, the culture medium was replaced with HepaRG Serum-Free Incudtion Media. Cells were exposed to each test chemical in duplicate and maintained in CO2 incubators for another 48 hours. Chemical plates were thawed to room temperature and 200x concentrations of treatment groups were prepared. 8-point conentration-reponse curves were made with the highest exposure at 100 uM, followed by half-log dilutions, all in 0.5% DMSO. Each test plate contained variouse controls, induction positive controls (1mM phenobarbital), cytotoxicity positive controls ([…] aflatoxin B1), vehicle controls (0.5% DMSO), and total lysis controls (0.5% DMSO). Cell morphology images were taken using an Essen IncuCyte FLR automated microscope, with six 96-well plates imaged in about 24 minutes. Images were captured and exported and JPEG files. Spent culture media was transfered to black-well plates for the LDH assay, and remaining media was sorted at -80 C for later use. Cells were treated with RLT buffer and frozen until shipped for gene expression analysis. Total RNA was isolated from the cell suspension in 75 uL of Buffer RLT (Qiagen, Germantown, MD 20874) by Quintiles/Expression Analysis (Durham, NC) using a custom isolation procedure. Total RNA from each plate well was transferred to a preamplification plate. Fluidigm's 96.96 Dynamic ArrayTM (Fluidigm, Amsterdam, the Netherlands) technology was used for gene expression analyses by quantitative reverse transcription polymerase chain reaction (qRT-PCR, performed by Quintiles/Expression Analysis, Durham, NC)89. Standard TaqManTM Assays (Applied Biosystems/ThermoFisher Scientific, Foster City, CA) were used to assess the expression of 93 genes selected based on their selectivity and sensitivity to important hepatic receptors known to be modulated by environmental chemicals; importance in human hepatocyte functionality; and hepatotoxicity. […]

**Q.** For `CN=C=S`, which outcome is on record?
**A.** inactive

**Q.** How did the outcome turn out when `CC(C)N1C(=O)N(c2ccccc2)CSC1=NC(C)(C)C` was run?
**A.** inactive

**Q.** How did the outcome turn out when `CS(=O)(=O)c1ccc(C(=O)C2C(=O)CCCC2=O)c([N+](=O)[O-])c1` was run?
**A.** inactive

**Q.** With `CCOc1nc(F)cc2nc(S(=O)(=O)Nc3c(Cl)cccc3Cl)nn12` as the molecule, how does the outcome read?
**A.** inactive

**Q.** `CC(C)Nc1nc(Cl)nc(NC(C)C)n1` was tested. Which outcome did it give?
**A.** inactive

**Q.** How did the outcome turn out when `N#CN=C1SCCN1Cc1ccc(Cl)nc1` was run?
**A.** inactive

**Q.** For `CCOP(=O)(OCC)Oc1nc(Cl)c(Cl)cc1Cl`, which outcome is on record?
**A.** inactive

**Q.** `C=C(C)CN(CC)c1c([N+](=O)[O-])cc(C(F)(F)F)cc1[N+](=O)[O-]` was tested. Which outcome did it give?
**A.** inactive

**Q.** Which outcome does the source give for `CC(C)(C)C(=O)C(Oc1ccc(Cl)cc1)n1cncn1` (stereo not given) here?
**A.** inactive

**Q.** `CS(=O)(=O)c1cc(C(F)(F)F)ccc1C(=O)c1cnoc1C1CC1` was tested. Which outcome did it give?
**A.** inactive

**Q.** With `CCCCOCN(C(=O)CCl)c1c(CC)cccc1CC` as the molecule, how does the outcome read?
**A.** inactive

**Q.** For `Clc1cccc(C(Cl)(Cl)Cl)n1`, which outcome is on record?
**A.** inactive

**Q.** With `COc1ccc(-c2ccccc2)cc1NNC(=O)OC(C)C` as the molecule, how does the outcome read?
**A.** inactive

**Q.** For `COc1cc(Cl)c(OC)cc1Cl`, which outcome is on record?
**A.** inactive

**Q.** With `CC(C)N1C(=O)c2ccccc2NS1(=O)=O` as the molecule, how does the outcome read?
**A.** inactive

**Q.** How did the outcome turn out when `N#Cc1c(Cl)cccc1Cl` was run?
**A.** inactive

**Q.** With `CC1(C)C(C(=O)OC(C#N)c2cccc(Oc3ccccc3)c2)C1(C)C` (stereo not given) as the molecule, how does the outcome read?
**A.** inactive

**Q.** With `COP(=O)(OC)O/C(C)=C/C(=O)N(C)C` as the molecule, how does the outcome read?
**A.** inactive

**Q.** Which outcome does the source give for `CCOP(=S)(OCC)Oc1nc(Cl)n(C(C)C)n1` here?
**A.** inactive

**Q.** For `O=C1C2CC=CCC2C(=O)N1SC(Cl)(Cl)Cl` (stereo not given), which outcome is on record?
**A.** inactive

**Q.** `CCOc1cc(C(C)(C)C)ccc1C1COC(c2c(F)cccc2F)=N1` (stereo not given) was tested. Which outcome did it give?
**A.** inactive

**Q.** For `CC(C)NC(=O)N1CC(=O)N(c2cc(Cl)cc(Cl)c2)C1=O`, which outcome is on record?
**A.** inactive

**Q.** How did the outcome turn out when `CC1(C)C(C=C(Cl)Cl)C1C(=O)OC(C#N)c1cccc(Oc2ccccc2)c1` (stereo not given) was run?
**A.** inactive

**Q.** With `Nc1c(Cl)c(F)nc(OCC(=O)O)c1Cl` as the molecule, how does the outcome read?
**A.** inactive

**Q.** `N#Cc1c[nH]cc1-c1cccc2c1OC(F)(F)O2` was tested. Which outcome did it give?
**A.** inactive

**Q.** `CCNC(=O)NC(=O)C(C#N)=NOC` was tested. Which outcome did it give?
**A.** inactive

**Q.** With `CCN(CC)c1nc(C)cc(OP(=S)(OC)OC)n1` as the molecule, how does the outcome read?
**A.** inactive

**Q.** With `CC1(C)CON(Cc2ccccc2Cl)C1=O` as the molecule, how does the outcome read?
**A.** inactive

**Q.** `CN/C(=N\[N+](=O)[O-])NCc1cnc(Cl)s1` was tested. Which outcome did it give?
**A.** inactive

**Q.** How did the outcome turn out when `COC(=O)c1c(C(F)F)nc(C(F)(F)F)c(C2=NCCS2)c1CC(C)C` was run?
**A.** inactive

**Q.** With `CC(C)Oc1cccc(NC(=O)c2ccccc2C(F)(F)F)c1` as the molecule, how does the AC50 read?
**A.** 39.8 nM (active)

**Q.** With `COCc1cnc(C2=NC(C)(C(C)C)C(=O)N2)c(C(=O)O)c1` (stereo not given) as the molecule, how does the outcome read?
**A.** inactive

**Q.** Which outcome does the source give for `O=C(O)c1c(Cl)ccc2cc(Cl)cnc12` here?
**A.** inactive

**Q.** `COC(=O)NS(=O)(=O)c1ccc(N)cc1` was tested. Which outcome did it give?
**A.** inactive

**Q.** How did the AC50 turn out when `CCOc1nc(C(Cl)(Cl)Cl)ns1` was run?
**A.** 1110 nM (active)

**Q.** `COC(=O)N(C(=O)N1CO[C@@]2(C(=O)OC)Cc3cc(Cl)ccc3C2=N1)c1ccc(OC(F)(F)F)cc1` was tested. Which outcome did it give?
**A.** inactive

**Q.** How did the outcome turn out when `CCCCC(C#N)(Cn1cncn1)c1ccc(Cl)cc1` (stereo not given) was run?
**A.** inactive

**Q.** How did the AC50 turn out when `COc1cc(OC)nc(NC(=O)NS(=O)(=O)c2ncccc2OCC(F)(F)F)n1` was run?
**A.** 223 nM (active)

**Q.** Which outcome does the source give for `CSC(=O)c1c(C(F)F)nc(C(F)(F)F)c(C(=O)SC)c1CC(C)C` here?
**A.** inactive

**Q.** How did the outcome turn out when `COP(=S)(OC)SCn1nnc2ccccc2c1=O` was run?
**A.** inactive
